Calls of active or inactive are those of the source. The calls were made as follows: active = hit-call score of the fitted dose curve at least 0.9, where 1 is the maximum; inactive = score below 0.9.
Legend:
Conditions in all cases: mRNA level, 48 h; actives raise or lower the signal
[1] = read-out: 3-Hydroxy-3-Methylglutaryl-CoA Synthase 2 (HMGCS2), HMGCS2 (gene 3158); assay: LTEA_HepaRG_HMGCS2: Life Technologies and Expression Analysis (LTEA) Assay for 3-Hydroxy-3-Methylglutaryl-CoA Synthase 2 (HMGCS2) using HepaRG (AID 2283504)
In short: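 This steatosis marker was read as HMGCS2 mRNA change in HepaRG cells treated 48 h with up to 100 uM chemical. Normalisation used housekeeping genes; activity in either direction was fitted relative to 0.5% DMSO vehicle.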

HGF (gene 3082) = assay: LTEA_HepaRG_HGF: Life Technologies and Expression Analysis (LTEA) Assay for Hepatocyte Growth Facto (HGF) using HepaRG (AID 2283505)
In short: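 Using HepaRG monolayers kept in 0.5% DMSO, chemicals were tested in duplicate over eight half-log concentrations from 100 uM for 48 h. Endpoint: HGF mRNA change relative to DMSO, normalized to ACTB/GAPDH/POLR2A.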

[2] = read-out: Intercellular Adhesion Molecule 1 (ICAM1), ICAM1 (gene 3383); assay: LTEA_HepaRG_ICAM1: Life Technologies and Expression Analysis (LTEA) Assay for Intercellular Adhesion Molecule 1 (ICAM1) using HepaRG (AID 2283507)
In short: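 Using the human liver line HepaRG, compounds are tested in duplicate over 48 h at concentrations up to 100 uM. Expression is determined by TaqMan qRT-PCR, normalized to endogenous controls, and analysed relative to 0.5% DMSO vehicle.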

[3] = read-out: Interleukin 6 (IL6), IL6 (gene 3569); assay: LTEA_HepaRG_IL6: Life Technologies and Expression Analysis (LTEA) Assay for Interleukin 6 (IL6) using HepaRG (AID 2283509)
In short: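 HepaRG, ~100,000 cells/well, 48 h pre-culture; serum-free induction medium; cmpd 8-pt half-log from 100 uM, 0.5% DMSO, duplicate, 48 h. Lysis in RLT, TaqMan qRT-PCR; gain or loss vs DMSO.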

[4] = read-out: Interleukin 6 Receptor (IL6R), IL6R (gene 3570); assay: LTEA_HepaRG_IL6R: Life Technologies and Expression Analysis (LTEA) Assay for Interleukin 6 Receptor (IL6R) using HepaRG (AID 2283510);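 as to AC50: differentiated human HepaRG liver cells in serum-free induction medium; TaqMan qRT-PCR signal normalized to ACTB GAPDH and POLR2A housekeeping genes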
In short: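 Differentiated HepaRG cells, plated 48 h, then exposed in duplicate for 48 h in serum-free induction medium to 8 half-log concentrations (top 100 uM, 0.5% DMSO). IL6R mRNA measured by TaqMan qRT-PCR, normalized to ACTB/GAPDH/POLR2A; bidirectional fit vs DMSO.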

[5] = read-out: Potassium channel subfamily K member 1 (KCNK1), KCNK1 (gene 3775); assay: LTEA_HepaRG_KCNK1: Life Technologies and Expression Analysis (LTEA) Assay for Potassium channel subfamily K member 1 (KCNK1) using HepaRG (AID 2283511)
In short: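 Gain or loss of KCNK1 mRNA is the read-out, quantified by qRT-PCR against three housekeeping genes after 48 h chemical treatment of human HepaRG liver cells. Concentrations ran from 100 uM downward in half-log steps, vehicle 0.5% DMSO.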

[6] = read-out: Keratin 19 (KRT19), KRT19 (gene 3880); assay: LTEA_HepaRG_KRT19: Life Technologies and Expression Analysis (LTEA) Assay for Keratin 19 (KRT19) using HepaRG (AID 2283512)
In short: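 Readout is qRT-PCR of KRT19 mRNA, normalized to ACTB, GAPDH and POLR2A, from HepaRG cells treated 48 h with eight-point half-log dilutions topping at 100 uM. Activity in either direction is scored relative to 0.5% DMSO vehicle.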

[7] = read-out: JUN Transcription Factor, JUN (gene 3725); assay: LTEA_HepaRG_JUN: Life Technologies and Expression Analysis (LTEA) Assay for JUN Transcription Factor using HepaRG (AID 2283513)
In short: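 HepaRG cells, 48 h post-plating, exposed 48 h in serum-free induction medium to 8-point half-log series (top 100 uM, 0.5% DMSO), duplicate; mRNA by qRT-PCR (TaqMan, Fluidigm), normalized to ACTB/GAPDH/POLR2A; bidirectional fit vs DMSO.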

[8] = read-out: Lipase C (LIPC), LIPC (gene 3990); assay: LTEA_HepaRG_LIPC: Life Technologies and Expression Analysis (LTEA) Assay for Lipase C (LIPC) using HepaRG (AID 2283514)
In short: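 Read-out is LIPC transcript level by TaqMan qRT-PCR, normalized to three housekeeping genes, after 48 h chemical treatment of human HepaRG liver cells. Curves span eight concentrations topping at 100 uM; activity in either direction scored relative to 0.5% DMSO.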

[9] = read-out: Lipoprotein lipase (LPL), LPL (gene 4023); assay: LTEA_HepaRG_LPL: Life Technologies and Expression Analysis (LTEA) Assay for Lipoprotein lipase (LPL) using HepaRG (AID 2283515)
In short: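 Read-out is LPL transcript level by qRT-PCR, normalized to three housekeeping genes and fitted bidirectionally against the DMSO control. Human HepaRG cells received chemicals for 48 h at up to 100 uM.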

| Structure (SMILES) | outcome [1] | outcome (HGF (gene 3082)) | outcome [2] | outcome [3] | outcome [4] | outcome [5] | outcome [6] | outcome [7] | outcome [8] | outcome [9] | AC50 [2] | AC50 [3] | AC50 [7] | AC50 [4] | AC50 [1] | AC50 [6] | AC50 [9] |
| --- | --- | --- | --- | --- | --- | --- | --- | --- | --- | --- | --- | --- | --- | --- | --- | --- | --- |
| CC(C)O.CC(C)O.OCCN(CCO)CCO.OCCN(CCO)CCO.[Ti] | inactive | inactive | inactive | inactive | inactive | inactive | inactive | inactive | inactive | inactive | – | – | – | – | – | – | – |
| CC(C)(C)c1ccccc1O | inactive | inactive | inactive | inactive | inactive | inactive | inactive | inactive | inactive | inactive | – | – | – | – | – | – | – |
| O=C(O)C1(c2ccc3c(c2)OC[C@H](Cc2ccc(-c4ccccc4)cc2)[C@H]3O)CCCC1 | inactive | inactive | – | – | inactive | inactive | inactive | – | inactive | inactive | 64.4 µM (active) | 78.4 µM (active) | 88.4 µM (active) | – | – | – | – |
| Cc1cc(C)cc(C)c1 | inactive | inactive | inactive | inactive | inactive | inactive | inactive | inactive | inactive | inactive | – | – | – | – | – | – | – |
| N#Cc1cccnc1 | inactive | inactive | inactive | inactive | inactive | inactive | inactive | inactive | inactive | inactive | – | – | – | – | – | – | – |
| CN(C)C(=S)S | inactive | inactive | inactive | inactive | inactive | inactive | inactive | inactive | inactive | inactive | – | – | – | – | – | – | – |
| Oc1c(Cl)cc(Cl)cc1Cl | inactive | – | inactive | inactive | inactive | inactive | inactive | inactive | inactive | inactive | – | – | – | – | – | – | – |
| Clc1cccc(Cl)c1 | inactive | inactive | inactive | inactive | inactive | inactive | inactive | inactive | inactive | inactive | – | – | – | – | – | – | – |
| O=C(N[C@H]1CN2CCC1CC2)c1ccc2c(c1)OCCO2 | inactive | inactive | inactive | inactive | – | inactive | inactive | inactive | inactive | inactive | – | – | – | 12.2 µM (active) | – | – | – |
| CCCCCCCCCCCCc1cccc(S(=O)(=O)O)c1 | – | inactive | inactive | inactive | inactive | inactive | – | inactive | inactive | – | – | – | – | – | 37.9 µM (active) | 76.1 µM (active) | 8.93 µM (active) |
| Oc1cc(Cl)c(Cl)cc1Cl | inactive | inactive | inactive | inactive | inactive | inactive | – | inactive | inactive | inactive | – | – | – | – | – | 50 µM (active) | – |
| COc1ccccc1N | inactive | inactive | inactive | inactive | inactive | inactive | inactive | inactive | inactive | inactive | – | – | – | – | – | – | – |
| OCCN(CCO)CCO | inactive | inactive | inactive | inactive | inactive | inactive | inactive | inactive | inactive | inactive | – | – | – | – | – | – | – |
| Clc1cccc(Cl)c1Cl | inactive | inactive | inactive | inactive | – | inactive | inactive | inactive | inactive | inactive | – | – | – | – | – | – | – |

Reference: PubChem BioAssay (EPA / NIEHS)
